About 79,000 compounds went through this panel and 15% of them were active in at least one assay; those are over-represented in the sample as a whole. Active and inactive are the calls of the source. No stated cut-off is given here; in the data, active means growth inhibition above about 70%; inactive means the rest.

The first assay is described as follows: NCI Yeast Anticancer Drug Screen. Data for the sgs1 mgt1 strain (AID 161).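 Further: 0% = growth of cultures given vehicle only.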 As to conditions: S. cerevisiae sgs1 mgt1 strain, at 50.0 µM, active compounds read high. In short, it runs like this: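 Yeast cells carrying a defined DNA-repair defect were exposed to test compounds. Growth inhibition was measured relative to vehicle-treated controls.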
As for `CNC(=O)CN(CC(=O)NC)C(=O)NC`, the growth inhibition is -18% (inactive). On the same count and under the same terms, for `CCCCCCCCCCCCC1CC(=O)OC1=O` (stereo unspecified) the value was 13% (inactive); for `CC1C(O)CC23COC(=O)C2=CCCC3C1(C)CCC1=CC(=O)OC1` (stereo unspecified), -26.2% (inactive); for `CCOC(=O)C(C(=O)OCC)c1cc(-c2cc3ccccc3o2)oc(=O)c1C#N`, 10.2% (inactive). Still for that read-out and setting: for `C/C=C\COC(=O)CC(C)=O` the value was -4.3% (inactive); for `CC12C=C[C@]3(CC[C@@H]4[C@@](C)(CO)CCC[C@]4(C)C3CC1)C2` (stereo partly specified), 12.9% (inactive). On to `O=C(NNC(=O)Nc1ccccc1)Nc1ccccc1`, for which the growth inhibition is -0.95% (inactive). For `CS(=O)(=O)C(C#N)c1nc2ccccc2nc1Cl` (stereo unspecified), the growth inhibition was -53.1% (inactive). The same measure, in the same setting: for `Cc1cc(C)c(C(=O)CC(C)C)c(C)c1` the value was 4.2% (inactive); for `CCOC(=O)c1cnc2ccccc2c1`, 5.95% (inactive). On the same count and under the same terms, in the case of `CCN(CC)Cc1cc(N=Nc2ccc(-c3ccc(N)c(OC)c3)cc2OC)c2ccccc2c1O` it was 18.6% (inactive); in that of `O=C1C(=O)c2ccccc2C(O)=C1c1ccccc1`, 47.2% (inactive). The same measure, in the same setting: for `COc1cc(-c2cc(=O)c3c(O)c(OC)c(OC)c(OC)c3o2)ccc1O` the value was -14.8% (inactive); for `O=C(Nc1ccccc1F)C(c1ccccc1)c1ccccc1`, 3.25% (inactive); for `Cc1cc(C)c2ccc(NN=O)nc2n1`, 18.9% (inactive). Consider `CCOC(=O)Cc1c(Cc2[nH]c(C(=O)OCc3ccccc3)c(CC(=O)OCC)c2CC(=O)OCC)[nH]c(C(=O)OCc2ccccc2)c1CC(=O)OCC`, for which the growth inhibition is -19% (inactive). Take `NC(=O)c1ccc2c(c1)-c1nc-2nc2[n-]c(nc3nc(nc4[n-]c(n1)c1ccc(C(N)=O)cc41)-c1ccc(C(N)=O)cc1-3)c1ccc(C(N)=O)cc21.[Co+2]`: the growth inhibition was 1.8% (inactive).

Consider `O=[N+]([O-])c1ccc(/C(CBr)=N/N2CCCCCC2)cc1`, for which the growth inhibition was -19.7% (inactive). Regarding `CN1C(=O)C2CC(=O)N(Cc3ccccc3)C(=O)C2C1=O` (stereo unspecified), the growth inhibition was -1.05% (inactive).

In the case of `NC(N)=NS(=O)(=O)c1ccc(NC(=O)c2cccc3c(N)c4ccccc4nc23)cc1`, the growth inhibition was -0.2% (inactive). For `CC(=O)c1cc([N+](=O)[O-])c(N)s1`, the growth inhibition is -13.2% (inactive).

Another assay can be described thus: NCI Yeast Anticancer Drug Screen. Data for the cln2 rad14 strain (AID 165).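 Further: 0% = growth equal to vehicle treated cultures.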 Particulars: S. cerevisiae cln2 rad14 strain, at 50.0 µM, active compounds read high. In short, it runs like this:
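Readout is yeast growth inhibition versus vehicle-treated controls, using a strain with cln2 and rad14 alterations exposed to compound.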
Turning to `COc1ccc2ncc(COC(=O)Nc3ccccc3)c(COC(=O)Nc3ccccc3)c2c1`, the growth inhibition is 5.65% (inactive).

On to `Ic1ccccc1/C=C/c1ccccn1`, for which the growth inhibition was -54.6% (inactive). Same read-out and setting: in the case of `NC(CC(=O)O)C(=O)OCc1cccc(N=Nc2ccccc2)c1` (stereo unspecified) it was -3.2% (inactive).

`O=C(Cc1ccccc1)N/N=C(/c1nc2ccc([N+](=O)[O-])cc2[nH]c1=O)C(O)c1ccco1` (stereo unspecified): the growth inhibition was -79.2% (inactive). `NC(=O)C[n+]1cccc(C(=O)Nc2ccc(Cl)cc2)c1`: the growth inhibition was -23.4% (inactive). The same measure, in the same setting: for `[C-]#[N+]C(=C\c1ccc(O)cc1)/C(=C/c1ccc(O)cc1)[N+]#[C-]` the value was 96% (active). As to `CCCCNCCCC(C(=O)O)c1ccccc1` (stereo unspecified), the growth inhibition was -10.3% (inactive). In the case of `BrC1CC2CC1C1C2CC2OC21` (stereo unspecified), the growth inhibition was -3.9% (inactive).

In the case of `CN(C)CCCn1c2ccccc2c2cnccc21`, the growth inhibition is -54.5% (inactive). On the same count and under the same terms, in the case of `N#Cc1cnn2ccn(C3OC(CO)C(O)C3O)c12` (stereo unspecified) it was -22.6% (inactive); in that of `CCC(=O)NCCCCCN1CCCCC1`, -15.6% (inactive); in that of `Cc1ccc2c(c1)[nH]c(=S)n2/C=C1\C(=O)Oc2ccccc2C1=O`, -31.7% (inactive). Same read-out and setting: for `O=C(OCC(Br)C(Br)c1ccccc1)c1ccccc1` (stereo unspecified) the value was -1.4% (inactive). As to `CCCOCOCCC`, the growth inhibition was -28.4% (inactive). On to `S=c1nc[nH]c2c1CN(Cc1ccccc1)CC2`, for which the growth inhibition is -23.4% (inactive). As to `N#C/C(=C\C=C\c1ccccc1)C(N)=O`, the growth inhibition was -7.45% (inactive). Turning to `CCOC(=O)C(NC(=O)OC(C)(C)C)C(=O)OCC`, the growth inhibition was -28.9% (inactive). Still for that read-out and setting: in the case of `CC1(C)COC(=O)/C1=C/C#N` it was -38.5% (inactive). Still for that read-out and setting: in the case of `CN(C(=O)C1C2c3ccccc3C(c3ccccc32)C1C(=O)N(C)c1ccccc1)c1ccccc1` (stereo unspecified) it was -39% (inactive); in that of `CNC(=O)CN(CC(=O)NC)C(=O)NC`, -3.65% (inactive). The same measure, in the same setting: for `CCCCCCCCCCCCC1CC(=O)OC1=O` (stereo unspecified) the value was 18.1% (inactive).

As for `CC1C(O)CC23COC(=O)C2=CCCC3C1(C)CCC1=CC(=O)OC1` (stereo unspecified), the growth inhibition is -7% (inactive). In the case of `CCOC(=O)C(C(=O)OCC)c1cc(-c2cc3ccccc3o2)oc(=O)c1C#N`, the growth inhibition is 15.8% (inactive). Take `C/C=C\COC(=O)CC(C)=O`: the growth inhibition is -2.75% (inactive).

Regarding `CC12C=C[C@]3(CC[C@@H]4[C@@](C)(CO)CCC[C@]4(C)C3CC1)C2` (stereo partly specified), the growth inhibition is 8.25% (inactive). Turning to `O=C(NNC(=O)Nc1ccccc1)Nc1ccccc1`, the growth inhibition is -12.9% (inactive). In the case of `CS(=O)(=O)C(C#N)c1nc2ccccc2nc1Cl` (stereo unspecified), the growth inhibition is -9.6% (inactive). On the same count and under the same terms, for `Cc1cc(C)c(C(=O)CC(C)C)c(C)c1` the value was 24.6% (inactive); for `CCOC(=O)c1cnc2ccccc2c1`, -44.9% (inactive); for `CCN(CC)Cc1cc(N=Nc2ccc(-c3ccc(N)c(OC)c3)cc2OC)c2ccccc2c1O`, 19.8% (inactive). The same measure, in the same setting: in the case of `O=C1C(=O)c2ccccc2C(O)=C1c1ccccc1` it was 7.75% (inactive). Same read-out and setting: in the case of `COc1cc(-c2cc(=O)c3c(O)c(OC)c(OC)c(OC)c3o2)ccc1O` it was 28.4% (inactive). With `O=C(Nc1ccccc1F)C(c1ccccc1)c1ccccc1`, the growth inhibition is -1.45% (inactive).

Consider `Cc1cc(C)c2ccc(NN=O)nc2n1`, for which the growth inhibition is 19.1% (inactive). In the case of `CCOC(=O)Cc1c(Cc2[nH]c(C(=O)OCc3ccccc3)c(CC(=O)OCC)c2CC(=O)OCC)[nH]c(C(=O)OCc2ccccc2)c1CC(=O)OCC`, the growth inhibition is -3.1% (inactive). The same measure, in the same setting: in the case of `NC(=O)c1ccc2c(c1)-c1nc-2nc2[n-]c(nc3nc(nc4[n-]c(n1)c1ccc(C(N)=O)cc41)-c1ccc(C(N)=O)cc1-3)c1ccc(C(N)=O)cc21.[Co+2]` it was 29.2% (inactive). For `O=[N+]([O-])c1ccc(/C(CBr)=N/N2CCCCCC2)cc1`, the growth inhibition was 7.9% (inactive). On to `CN1C(=O)C2CC(=O)N(Cc3ccccc3)C(=O)C2C1=O` (stereo unspecified), for which the growth inhibition is 9.3% (inactive). Consider `NC(N)=NS(=O)(=O)c1ccc(NC(=O)c2cccc3c(N)c4ccccc4nc23)cc1`, for which the growth inhibition was 8.65% (inactive).

Consider `CC(=O)c1cc([N+](=O)[O-])c(N)s1`, for which the growth inhibition is 5.25% (inactive).

For the origin of these results see PubChem BioAssay (NCI).
